Measurements published in PubChem BioAssay (Tox21).
“And” between values parts separate entries of the source, which are not always exact repeats. Equal values may be shown once. Inconclusive results are not listed. The source made the active and inactive calls. Unless noted, the call rests on the fitted dose curve; in most records, active means well fitted curve in the direction sought with a large enough effect in the repeat runs; inconclusive means weak or mixed curves; inactive means no such curve, though single readings can be large; an effect the other way counts as inactive or inconclusive.

Legend:
[1] = qHTS assay to identify small molecule agonists of the hypoxia (HIF-1) signaling pathway - cell viability counter screen (AID 1224844; calls by dose curve; further: nearly all actives have a fitted effect of over 50% in size)
In short: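 HRE-bla ME-180; 0.5% dFBS; cpd 17 h, 37C, 5% CO2; CellTiter-Glo lum., 30 min RT, post-FRET read, same wells.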

[2] = qHTS assay to identify small molecule agonists of H2AX (AID 1224845; active means well fitted activation curve with a large enough effect in the signal ratio in the repeat runs, not every such curve was filed as active; the % refers to the signal ratio)
In short: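 Phospho-H2AX Ser139 measured by HTRF (ex 320 nm; em 665 and 620 nm) after 24 hr antibody incubation. Compounds, 15 concentrations, 0.76% DMSO, were applied to CHO-K1 cells for 3hr at 37C before lysis.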

[3] = qHTS assay to identify small molecule agonists of the hypoxia (HIF-1) signaling pathway (AID 1224846; active means well fitted activation curve with a large enough effect in the signal ratio in the repeat runs, not every such curve was filed as active; the % refers to the signal ratio)
In short: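 Reporter induction in HRE-bla ME-180 cells is taken as agonism: cells sit 5 hrs after plating, receive compounds or DMSO only, incubate 17 hrs at 37C under 5% CO2, and are loaded with CCF4-AM for beta-lactamase FRET measurement.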

[4] = qHTS assay to identify small molecule agonists of H2AX - cell viability counter screen (AID 1224847; calls by dose curve; further: top concentration of the series differs between compounds; nearly all actives have a fitted effect of over 30% in size)
In short: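 Quantitative HTS viability measurement: CHO-K1 wild-type cells in serum (10% FBS) medium, short 3 hr drug exposure at 37C with 0.76% DMSO, CellTiter-Glo luminescent detection.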

[5] = qHTS RealTime-Glo MT Cell Viability Assay in HepG2 cells - 24 hour (AID 1224867); further: nearly all actives have a fitted effect of over 50% in size
In short: (§1)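 Compound treatment began 5 h after plating HepG2 cells (600/well) with NanoLuc luciferase and prosubstrate. Plates stayed at 37 C for 40 h; luminescence was captured at six time points, 0 h through 40 h.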

[6] = qHTS RealTime-Glo MT Cell Viability Assay in HEK293 cells - 32 hour (AID 1224868); further: top concentration of the series differs between compounds; nearly all actives have a fitted effect of over 50% in size
In short: (§2)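 Quantitative high-throughput screen of the Tox21 10K library in HEK293: cells and RealTime-Glo reagents plated together, compound added at 5 h, luminescence monitored through 40 h at 37 C.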

[7] = A CellTox Green Cytotoxicity Assay to monitor cytotoxicity in HEK293 cells - 0 hour (AID 1224869); further: nearly all actives have a fitted effect of over 50% in size
In short: (§3)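 Tox21 screen in HEK293: membrane-impermeant cyanine dye fluoresces on binding dead-cell DNA; compound pinned 5 h post-seeding, plates held at 37 C, signal read repeatedly through 40 h.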

[8] = qHTS RealTime-Glo MT Cell Viability Assay in HepG2 cells - 40 hour (AID 1224870); further: nearly all actives have a fitted effect of over 50% in size
In short: (§4)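 Real-time viability: cells seeded at 600 per well together with NanoLuc and cell-permeant prosubstrate, compounds added after 5 h incubation. Luminescence tracked at 0, 8, 16, 24, 32 and 40 h of exposure.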

[9] = A CellTox Green Cytotoxicity Assay to monitor cytotoxicity in HEK293 cells - 40 hour (AID 1224871); further: nearly all actives have a fitted effect of over 45% in size
In short: as §3

[10] = qHTS RealTime-Glo MT Cell Viability Assay in HEK293 cells - 16 hour (AID 1224872)
In short: as §2

[11] = qHTS RealTime-Glo MT Cell Viability Assay in HepG2 cells - 8 hour (AID 1224873); further: nearly all actives have a fitted effect of over 55% in size
In short: as §4

[12] = qHTS RealTime-Glo MT Cell Viability Assay in HEK293 cells - 40 hour (AID 1224874); settings: RealTime-Glo luminescence; max response: stronger effect = lower value; further: nearly all actives have a fitted effect of over 50% in size
In short: (§5)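 HEK293 + NanoLuc + prosubstrate, 600 cells/well; 5 h, 37 C/5% CO2; compound 23 nL in DMSO by pintool; 37 C; luminescence read at 0, 8, 16, 24, 32 and 40 h time points.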

[13] = A CellTox Green Cytotoxicity Assay to monitor cytotoxicity in HEK293 cells - 24 hour (AID 1224875); further: series mostly up to about 77 µM; nearly all actives have a fitted effect of over 45% in size
In short: as §3

[14] = A CellTox Green Cytotoxicity Assay to monitor cytotoxicity in HepG2 cells - 16 hour (AID 1224876); further: nearly all actives have a fitted effect of over 45% in size
In short: (§6)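 Measurements at 0, 8, 16, 24, 32 and 40 h of treatment captured CellTox Green fluorescence in HepG2 cells that had been co-plated with reagent and preincubated 5 h at 37 C/5% CO2.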

[15] = qHTS RealTime-Glo MT Cell Viability Assay in HepG2 cells - 32 hour (AID 1224877); further: nearly all actives have a fitted effect of over 55% in size
In short: as §1

[16] = A CellTox Green Cytotoxicity Assay to monitor cytotoxicity in HepG2 cells - 24 hour (AID 1224878); further: nearly all actives have a fitted effect of over 45% in size
In short: as §6

[17] = qHTS RealTime-Glo MT Cell Viability Assay in HEK293 cells - 0 hour (AID 1224880)
In short: as §5

[18] = A CellTox Green Cytotoxicity Assay to monitor cytotoxicity in HEK293 cells - 32 hour (AID 1224881); further: nearly all actives have a fitted effect of over 40% in size
In short: as §3

[19] = A CellTox Green Cytotoxicity Assay to monitor cytotoxicity in HepG2 cells - 40 hour (AID 1224879); further: nearly all actives have a fitted effect of over 40% in size
In short: as §6
On the % scale 0 is the no-effect control and ±100 the full control effect.

CCCCCCCC=O
inactive: outcome [1] | outcome [2] | outcome [3] | outcome [4] | Potency [5] | Potency [6] | outcome [7] | outcome [8] | Potency [9] | Potency [10] | Potency [11] | max response [12] 1.74% and 27% | Potency [13] | outcome [14] | outcome [15] | Potency [16] | outcome [17] | Potency [18]

C=CC[N+](C)(C)CC=C
inactive: outcome [1] | outcome [2] | outcome [3] | outcome [4] | Potency [5] | Potency [6] | outcome [7] | outcome [8] | Potency [9] | Potency [10] | Potency [11] | max response [12] 2.31% and 7.96% | Potency [13] | outcome [14] | outcome [15] | Potency [16] | outcome [17] | Potency [18]

CCCCCCCCCCCC(=O)OC
inactive: outcome [1] | outcome [2] | outcome [3] | outcome [4] | Potency [5] | outcome [7] | outcome [8] | Potency [9] | Potency [10] | Potency [11] | max response [12] -2.49% and 7.82% | Potency [13] | outcome [14] | outcome [15] | Potency [16] | outcome [17] | Potency [18]

C=Cc1ccc(C)cc1
inactive: outcome [1] | outcome [2] | outcome [3] | outcome [4] | Potency [5] | outcome [7] | outcome [8] | Potency [9] | Potency [10] | Potency [11] | max response [12] -4.48% and 7.7% | Potency [13] | outcome [14] | outcome [15] | Potency [16] | Potency [19] | outcome [17] | Potency [18]

CCOC(=O)n1ccn(C)c1=S
inactive: outcome [1] | outcome [2] | outcome [3] | outcome [4] | Potency [5] | Potency [6] | outcome [8] | Potency [9] | Potency [10] | Potency [11] | max response [12] 1.12% and 2.41% | Potency [13] | outcome [14] | outcome [15] | Potency [16] | Potency [19] | outcome [17] | Potency [18]

O=C(O)/C=C/C(=O)O
inactive: outcome [1] | outcome [2] | outcome [3] | outcome [4] | Potency [5] | outcome [7] | outcome [8] | Potency [9] | Potency [10] | Potency [11] | max response [12] -4.18% and -12.4% | Potency [13] | outcome [14] | outcome [15] | Potency [16] | Potency [19] | outcome [17] | Potency [18]

C=C(C)C(=O)OCC(C)C
inactive: outcome [1] | outcome [2] | outcome [3] | outcome [4] | Potency [5] | Potency [6] | outcome [8] | Potency [9] | Potency [10] | Potency [11] | max response [12] 0.908% and 6.86% | Potency [13] | outcome [14] | outcome [15] | Potency [16] | Potency [19] | outcome [17] | Potency [18]

CCNC(=S)NCC
inactive: outcome [1] | outcome [2] | outcome [3] | outcome [4] | Potency [5] | Potency [6] | outcome [7] | outcome [8] | Potency [9] | Potency [10] | Potency [11] | max response [12] -2.25% and -1.34% | Potency [13] | outcome [14] | outcome [15] | Potency [16] | Potency [19] | outcome [17] | Potency [18]

CC(C)OC(=O)COc1ccc(Cl)cc1Cl
inactive: outcome [1] | outcome [2] | outcome [3] | outcome [4] | Potency [5] | outcome [7] | outcome [8] | Potency [9] | Potency [10] | Potency [11] | max response [12] 8.21% and -2.23% | Potency [13] | outcome [14] | outcome [15] | Potency [16] | Potency [19] | outcome [17] | Potency [18]

COC(=O)CCCC(=O)OC
inactive: outcome [1] | outcome [2] | outcome [3] | outcome [4] | Potency [5] | Potency [6] | outcome [7] | outcome [8] | Potency [9] | Potency [10] | Potency [11] | max response [12] 4.51% and 15.2% | Potency [13] | outcome [14] | outcome [15] | Potency [16] | Potency [19] | outcome [17] | Potency [18]

CCCCCCCCCCN
inactive: outcome [1] | outcome [2] | outcome [3] | outcome [4] | Potency [5] | outcome [7] | outcome [8] | Potency [9] | Potency [10] | Potency [11] | max response [12] 0.163% and 1.85% | Potency [13] | outcome [14] | outcome [15] | Potency [16] | Potency [19] | outcome [17] | Potency [18]

CC(C)CC(C)O (configuration not stated)
inactive: outcome [1] | outcome [2] | outcome [3] | outcome [4] | Potency [5] | outcome [7] | outcome [8] | Potency [9] | Potency [10] | Potency [11] | max response [12] 6.34% and 7.03% | Potency [13] | outcome [14] | outcome [15] | Potency [16] | Potency [19] | outcome [17] | Potency [18]

CC1(C)CC(N)CC(C)(CN)C1 (configuration not stated)
inactive: outcome [1] | outcome [2] | outcome [3] | outcome [4] | Potency [5] | Potency [6] | outcome [7] | outcome [8] | Potency [9] | Potency [10] | Potency [11] | max response [12] -9.67% and 2.41% | Potency [13] | outcome [14] | outcome [15] | Potency [16] | outcome [17] | Potency [18]

COCCCN
inactive: outcome [1] | outcome [2] | outcome [3] | outcome [4] | Potency [5] | Potency [6] | outcome [7] | outcome [8] | Potency [9] | Potency [10] | Potency [11] | max response [12] 3.35% and 3.08% | Potency [13] | outcome [14] | outcome [15] | Potency [16] | outcome [17] | Potency [18]

Brc1ccc(Br)c(Br)c1
inactive: outcome [1] | outcome [2] | outcome [3] | outcome [4] | Potency [5] | Potency [6] | outcome [8] | Potency [10] | Potency [11] | max response [12] -6.36% and -22.4% | outcome [14] | outcome [15] | Potency [16] | outcome [17]
